# Laboratory results taken from PubChem BioAssay (NCATS).
# Inconclusive results are not listed. Where a call stands in place of a potency, no number is given. Calls of active or inactive are those of the source. The call rests on the fitted dose curve; in most records, active means well fitted inhibition curve with a large enough effect; inconclusive means small, poorly fitted or top-dose-only effect; inactive means flat fitted curve, though single readings scatter.
# Columns and labels:
# Experiment in all cases: qHTS profiling for inhibitors of Plasmodium falciparum proliferation (AID 504749); further: nearly all actives have a fitted effect of over 60% in size
# Settings in all cases: P. falciparum in erythrocytes, SYBR Green DNA, 72 h; series mostly up to 28.7 µM
# CP201 = system: CP201
# Outline: (§1)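 Infected RBCs, 0.3% parasitemia/2.5% Hct final; cpd 72 h, 37 C, 5% CO2; lysis buffer with saponin/triton/SYBR Green I, o/n RT dark; FI 485/535; norm. to artemisinin (0.29 uM) and DMSO.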
# CP203 = system: CP203
# Outline: as §1
# CP211 = system: CP211
# Outline: as §1
# CP215 = system: CP215
# Outline: as §1
# CP217 = system: CP217
# Outline: as §1
# CP238 = system: CP238
# Outline: as §1
# CP247 = system: CP247
# Outline: as §1
# CP250 = system: CP250
# Outline: as §1
# CP252 = system: CP252
# Outline: as §1
# CP237 = system: CP237
# Outline: as §1
# Potency means the concentration at half of the fitted maximal effect.
Structure (SMILES),Potency (CP201),Potency (CP203),Potency (CP211),Potency (CP215),Potency (CP217),Potency (CP238),Potency (CP247),Potency (CP250),Potency (CP252),Potency (CP237)
CCC(C)(C)c1ccc(CC(C)CN2C[C@@H](C)O[C@@H](C)C2)cc1 (stereo partly drawn),inactive,inactive,inactive,inactive,inactive,inactive,inactive,inactive,inactive,–
CC(C)Cn1cnc2c(N)nc3ccccc3c21,inactive,inactive,inactive,inactive,inactive,inactive,inactive,inactive,inactive,inactive
CN1CCN(c2c(F)cc3c(=O)c(C(=O)O)cn4c3c2OCN4C)CC1,inactive,inactive,inactive,inactive,inactive,inactive,inactive,inactive,inactive,inactive
CC(C)OC(=O)C(C(=O)OC(C)C)=C1SC=CS1,inactive,inactive,inactive,inactive,inactive,inactive,inactive,inactive,inactive,inactive
CC(C)(C)C(=O)OCOP(=O)(COCCn1cnc2c(N)ncnc21)OCOC(=O)C(C)(C)C,inactive,–,inactive,–,–,–,inactive,–,–,–
CN(C)c1ccc(C(=C2C=CC(=[N+](C)C)C=C2)c2ccc(N(C)C)cc2)cc1,1.2 µM (active),–,0.151 µM (active),1.51 µM (active),0.251 µM (active),0.398 µM (active),0.355 µM (active),0.316 µM (active),0.224 µM (active),0.199 µM (active)
CNS(=O)(=O)Cc1ccc2[nH]cc(CCN(C)C)c2c1,inactive,inactive,inactive,–,inactive,inactive,inactive,inactive,inactive,inactive
COc1ccc(C(=O)CC(=O)c2ccc(C(C)(C)C)cc2)cc1,inactive,inactive,inactive,–,inactive,inactive,inactive,inactive,inactive,–
Oc1c(Cl)cc(Cl)c2cccnc12,inactive,–,–,–,8.91 µM (active),–,8.91 µM (active),12.6 µM (active),–,10 µM (active)
COC(=O)Nc1nc2ccc(C(=O)c3ccccc3)cc2[nH]1,inactive,–,inactive,–,inactive,inactive,inactive,inactive,inactive,inactive
CNCC[C@H](Oc1cccc2ccccc12)c1cccs1,inactive,–,inactive,–,–,–,–,–,–,10 µM (active)
COc1cc([C@@H]2c3cc4c(cc3[C@H](O)[C@H]3COC(=O)[C@H]23)OCO4)cc(OC)c1OC,–,12 µM (active),–,13.5 µM (active),–,–,10 µM (active),8.91 µM (active),–,3.16 µM (active)
Cc1ncc([N+](=O)[O-])n1CCO,inactive,inactive,inactive,–,inactive,inactive,inactive,inactive,inactive,inactive
CCN(C)C(=O)Oc1cccc([C@H](C)N(C)C)c1,inactive,–,inactive,inactive,inactive,inactive,inactive,inactive,inactive,inactive
CC[C@H](C)C(=O)O[C@H]1C[C@@H](C)C=C2C=C[C@H](C)[C@H](CC[C@@H]3C[C@@H](O)CC(=O)O3)[C@H]21,inactive,inactive,inactive,–,inactive,inactive,inactive,inactive,inactive,inactive
CCCCCCNC(=O)n1cc(F)c(=O)[nH]c1=O,–,–,16.9 µM (active),–,–,–,–,–,–,–
CCn1cc(C(=O)O)c(=O)c2cc(F)c(N3CCN(C)CC3)cc21,inactive,–,–,–,–,inactive,–,–,–,–

Structure (SMILES),Potency (CP201),Potency (CP203),Potency (CP211),Potency (CP215),Potency (CP217),Potency (CP238),Potency (CP247),Potency (CP250),Potency (CP252),Potency (CP237)
CCOC(=O)c1ccc(C#Cc2ccc3c(c2)C(C)(C)CCS3)nc1,inactive,inactive,–,inactive,inactive,inactive,–,–,inactive,inactive
O=c1oc2c(O)c(O)cc3c(=O)oc4c(O)c(O)cc1c4c23,–,inactive,–,–,–,–,–,–,–,2 µM (active)
CCc1cc(C(N)=S)ccn1,–,inactive,inactive,inactive,inactive,inactive,inactive,inactive,inactive,inactive
Cc1oc(=O)oc1CN1CCN(c2cc3c(cc2F)c(=O)c(C(=O)O)c2n3C(C)S2)CC1 (stereo not drawn),–,–,–,–,11.2 µM (active),6.31 µM (active),8.91 µM (active),8.91 µM (active),7.94 µM (active),10 µM (active)
CC(N)C12CC3CC(CC(C3)C1)C2 (stereo not drawn),inactive,12 µM (active),–,–,inactive,–,–,inactive,inactive,5.62 µM (active)
COc1cc(NCc2ccc3nc(N)nc(N)c3c2C)cc(OC)c1OC,4.78 µM (active),4.78 µM (active),–,0.675 µM (active),0.282 µM (active),0.631 µM (active),0.447 µM (active),0.794 µM (active),0.251 µM (active),0.141 µM (active)
CCCCOc1ccc(CC(=O)NO)cc1,–,3.61 µM (active),2.56 µM (active),–,–,–,4.47 µM (active),2.24 µM (active),3.98 µM (active),4.47 µM (active)
COc1cccc(N(C)C(=S)Oc2ccc3c(c2)CCCC3)n1,–,–,inactive,–,inactive,inactive,inactive,inactive,inactive,inactive
COc1cc2c(Nc3ccc(Br)cc3F)ncnc2cc1OCC1CCN(C)CC1,–,–,inactive,–,0.447 µM (active),6.31 µM (active),1 µM (active),1.41 µM (active),1.12 µM (active),3.98 µM (active)
CN1CCCC(n2nc(Cc3ccc(Cl)cc3)c3ccccc3c2=O)CC1 (stereo not drawn),–,–,inactive,–,–,inactive,–,inactive,inactive,–
CNC(=O)c1cc(Oc2ccc(NC(=O)Nc3ccc(Cl)c(C(F)(F)F)c3)cc2)ccn1,–,–,12 µM (active),15.1 µM (active),–,10 µM (active),10 µM (active),10 µM (active),–,11.2 µM (active)
O=C(O)c1cn(C2CC2)c2cc(N3CCNCC3)c(F)cc2c1=O,–,–,–,–,inactive,–,inactive,–,–,–
CCOc1cc(N)c(Cl)cc1C(=O)NCC1CN(Cc2ccc(F)cc2)CCO1 (stereo not drawn),–,–,12 µM (active),10.7 µM (active),4.47 µM (active),11.2 µM (active),7.08 µM (active),5.62 µM (active),10 µM (active),11.2 µM (active)
NC(=O)N1c2ccccc2CC(=O)c2ccccc21,inactive,inactive,inactive,–,inactive,inactive,inactive,inactive,inactive,inactive
C1CCC(C(CC2CCCCN2)C2CCCCC2)CC1 (stereo not drawn),–,–,–,–,10 µM (active),–,11.2 µM (active),12.6 µM (active),11.2 µM (active),7.94 µM (active)
CCn1cc(C(=O)O)c(=O)c2cc(F)c(N3CCNCC3)cc21,inactive,inactive,–,inactive,inactive,inactive,inactive,inactive,–,–
CNNCc1ccc(C(=O)NC(C)C)cc1,–,inactive,inactive,inactive,inactive,inactive,inactive,inactive,inactive,inactive
